Experimental data as given in PubChem BioAssay (NCATS).
Records with an inconclusive call do not appear. Calls of active or inactive are those of the source. The call rests on the fitted dose curve; in most records, active means well fitted inhibition curve with a large enough effect; inconclusive means small, poorly fitted or top-dose-only effect; inactive means no such curve, though single readings can be large or run the other way.

test: qHTS for Inhibitors of the Aldehyde Dehydrogenase Family (ALDH1A2, ALDH1A3, ALDH2, ALDH3A1) (AID 2061307); conditions: ALDH inhibition qHTS; series mostly up to 50.3 µM; further: nearly all actives have a fitted effect of over 50% in size; on Potency: test system not described further here
Potency means the concentration at half of the fitted maximal effect.

Potency, inactive:
FC(F)(F)c1ccnn1-c1nc(-c2ccccc2Cl)cs1
CC(=O)c1c(C)n(-c2ccc(N(C)C)cc2)c2ccc(O)cc12
O=C(NCc1ccc(F)cc1)c1nc(-c2ccc(F)cc2)c2ccccn12
Cc1ccc(C)n1-c1ccccc1C(=O)O
Cc1c(P(=S)(c2ccccc2)c2ccccc2)[n+]2ccccc2n1C/C=C/c1ccc(Br)cc1
CN(C)CCCN1c2ccc([N+](=O)[O-])cc2CCc2cc([N+](=O)[O-])ccc21
COc1cccc2cc(C(=O)Nc3ccc(F)c(F)c3)c(=O)oc12
CSc1cc2c(s1)c1cnn(Cc3cccc(N)c3)c(=O)c1n2C
CC1=C[C@@H](CNC(C)C)[C@H](C(C)C)C[C@H]1Cc1nnc(-c2ccncc2)o1
COCCCNC(=O)c1cc2cc(S(=O)(=O)N(C)C)ccc2n1C
COc1ccc(-n2ncc3c2CCCC3NC(=O)CN(C)C)cc1 (stereo not given)
Oc1ccccc1NCC(O)Cn1ccc2ccccc21 (stereo not given)
O=Cc1ccc(Sc2ccccn2)o1
NCC(=O)Nc1cccc(-c2nn3c(=O)cc(N4CCNCC4)nc3s2)c1
Oc1[nH]c2ccccc2c1N=NC(=S)Nc1ccc2c(c1)CCC2
c1ccc(CN2CCN(c3nccc(-c4ccncc4)n3)CC2)nc1
CC(=O)c1ccc(NC(=O)c2cnn(-c3cccc(F)c3)c2-n2cccc2)cc1
Cc1cc(NC(=O)c2cscn2)ccc1C(=O)O
O=C(Nc1ccccn1)c1cccs1
COc1ccc(Nc2nc(N3CCCC3)nc(N3CCOCC3)n2)cc1
COc1ccc(-c2ccncc2)cc1OC
COc1ccc(C(=O)OCC(=O)Nc2cccc(C(F)(F)F)c2)cc1OC
COc1ccc(NC(=S)N=Nc2c(O)[nH]c3ccccc23)cc1
COc1ccc(NC(=O)c2ccc(N3CCOCC3)nc2)cc1
O=C(N/N=C/c1ccc(Br)o1)c1ccccc1
O=C(Nc1ncccc1O)c1ccc(S(=O)(=O)Nc2ccccc2)cc1
O=C(Nc1cccnc1)c1nccs1
O=C(Nc1nnc(C(F)(F)F)s1)c1ccc(Cl)cc1
c1ccc(Nc2cc(-c3ccoc3)ncn2)cc1

Potency, active:
Cc1c2c(=O)n(-c3ccccc3)[nH]c2cc(=O)n1Cc1ccco1 22.5 µM
O=C(N/N=C/c1ccc(Sc2ccccn2)o1)c1cccc(F)c1 15.9 µM
O=C1C=CC(=O)N1c1ccc(N2CCOCC2)cc1 1.13 µM
O=C(CCCCc1cn(-c2cc3ccc(O)cc3oc2=O)nn1)NCCOCCOCCOc1ccc(-n2ncc3c2CCCC3NC(=O)c2ccccn2)cc1 (stereo not given) 2.82 µM
N#Cc1nc(-c2cccc3ccccc23)oc1NCCC1CNC1 15.8 µM
O=C(CNc1cccc(S(=O)(=O)N2CCOCC2)c1)Nc1ccc(OC(F)(F)F)cc1 1.27 µM
COc1ccccc1C(=O)Nc1nnc(SCc2cc(=O)c3ccccc3[nH]2)s1 3.98 µM
COc1ccccc1Nc1ccc2c(O)cc(S(=O)(=O)O)cc2c1 31.6 µM
FC(F)(F)c1ccc(CNc2nc(-c3ccncc3)nc3ccccc23)cc1 4.47 µM
CSc1ccc(-c2csc(N3CCC(C(N)=O)CC3)n2)cc1 4 µM
O=C(c1cccc(Cl)c1)c1no[n+]([O-])c1C(=O)c1cccc(Cl)c1 12.7 µM
